# Shown are actives, neighbours in structure and some others; about 10% of the full set was active somewhere.
# PNC inhibitor: perinucleolar compartment assembly inhibition; PC3M PTB-GFP, PNC prevalence imaging, 16 h; active compounds read low; activity change (PNC), negative = inhibition, % at 10 µM; 140,000 compounds, 3.1% hits; AID 2417;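 active = readout at or below -70, meaning at least 70% loss of cells showing the perinucleolar compartment, a nuclear body marking cancer cells; inconclusive = readout between -30 and a set limit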;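 also: plate controls were DMSO wells for no effect and camptothecin positive control wells for full effect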
#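 PC3M cells stably expressing PTB-GFP, 750–1000 cells/well, treated 16 h at 37 °C with compound (23 nl of library stock), in duplicate. After paraformaldehyde fixation and Hoechst stain, imaged at 20x; PNC prevalence scored by image analysis.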
# 12-hLO inh: inhibitors of human 12-lipoxygenase (ALOX12) | P18054 | AID 1452 | 150,000 compounds, 0.12% hits | purified 12-hLO, xylenol orange hydroperoxide absorbance | Potency, µM (doses to about 57.1 µM), without a hit: at the highest dose activity change, negative = inhibition, hits mostly inhibitors; active = well fitted inhibition curve with a large enough effect; inconclusive = small, poorly fitted or top-dose-only effect; also: potency is read from the fitted curve at half-maximal effect; nearly all actives have a fitted effect of over 55% in size
#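 Hydroperoxide formation by human 12-lipoxygenase from 40 uM arachidonic acid was followed colorimetrically via ferric-xylenol orange complex, using the 573/405 nm absorbance ratio. Enzyme concentration was 150 nM, with 30 min reaction at room temperature.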
# HPGD inh: blocks human HPGD enzyme activity | purified HPGD, NADH fluorescence kinetic, PGE2 substrate | Potency, µM, without a hit: top-dose activity change, negative = inhibition, most hits filed as inhibitors | P15428 | 150,000 compounds, 4.3% hits; also: potency is read from the fitted curve at half-maximal effect
#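 20 nM HPGD preincubated 15 min at room temperature with compound in 50 mM Tris-HCl pH 8, 0.01% Tween 20. Started with 1 mM NAD+ and 30 uM prostaglandin E2; NADH fluorescence (360/450 nm) read 5 times over 30-s intervals, last minus first.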
# LMNA splice mod: modulators of lamin A splicing; HeLa LMNA splicing GFP/RFP minigene ratio, 48 h; Potency, µM (titrated, usually from 46.1 µM), for the others: at the highest dose ratio change, negative = inhibition, usual class: inhibitors; 200,000 compounds, 0.01% hits; AID 1487; active = well fitted inhibition curve with a large enough effect in the signal ratio, with a control signal flat, not every such curve was filed as active; inconclusive = small, poorly fitted or top-dose-only effect, or effect the other way, or a change in a side signal; the % refers to the signal ratio; also: potency is read from the fitted curve at half-maximal effect
#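 S3 HeLa stable clones carrying a lamin A-EGFP splicing minigene plus DsRed2 were seeded at 600 cells/well in Opti-MEM with 2% FBS, pin-dosed and incubated 48 h at 37°C. Acumen cytometry (488 nm) gave the GFP/RFP total-intensity ratio.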
# ALDH1A1 block: ALDH1A1 (human) enzyme inhibition | P00352 | Purified ALDH1A1, NADH fluorescence, propionaldehyde substrate | Potency, µM (top dose mostly 75.3 µM), inactives show top-dose activity, negative = inhibition, actives largely listed as inhibitors | 220,000 compounds, 7.3% hits | AID 1030;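 also: potency is read from the fitted curve at half-maximal effect; plate controls were no enzyme wells and a reference inhibitor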
# Target sequence (P00352 whole entry, looked up): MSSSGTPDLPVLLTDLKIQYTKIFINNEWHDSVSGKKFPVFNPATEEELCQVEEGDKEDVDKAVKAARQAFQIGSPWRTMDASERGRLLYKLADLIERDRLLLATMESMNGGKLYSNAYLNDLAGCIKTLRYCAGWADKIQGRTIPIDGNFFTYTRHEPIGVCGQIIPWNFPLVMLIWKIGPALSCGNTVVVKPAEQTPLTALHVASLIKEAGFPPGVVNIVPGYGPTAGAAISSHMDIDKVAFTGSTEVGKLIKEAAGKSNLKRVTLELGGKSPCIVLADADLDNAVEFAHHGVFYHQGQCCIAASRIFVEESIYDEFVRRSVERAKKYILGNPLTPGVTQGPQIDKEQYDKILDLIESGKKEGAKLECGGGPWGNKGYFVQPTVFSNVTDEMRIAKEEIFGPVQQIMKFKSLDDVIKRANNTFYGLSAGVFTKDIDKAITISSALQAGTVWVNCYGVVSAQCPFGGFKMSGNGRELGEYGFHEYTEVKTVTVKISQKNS
# * marks the source's active call; other numbers are inactive results; u = inconclusive; x = not tested or not shown; [ ] = remark or other dose. Unless noted, calls follow the shape of the dose curve; as a rule, active = well fitted inhibition curve with a large enough effect (not every such curve was filed as active); inconclusive = small, poorly fitted or top-dose-only effect, or another doubt; inactive = no such curve, though single readings can be large or run the other way. Unless noted, % is scaled to controls: 0 for no effect and ±100 for the full control effect.
SMILES,PNC inhibitor,12-hLO inh,HPGD inh,LMNA splice mod,ALDH1A1 block
COCCCNC(=O)CC(C)c1ccccc1 (configuration not stated),-3,3%,16µM*,-10%,21%
COc1cc(/C=C2\SC(=O)N(c3ccc(Cl)cc3)C2=O)cc([N+](=O)[O-])c1O,x,x,x,6%[46 µM],-5%
O=C(NCc1ccccc1Cl)c1nnc(Cc2cccc(F)c2)o1,x,x,x,-22%[46 µM],x
CC(=O)NS(=O)(=O)c1ccc(NC(=O)c2ccccc2F)cc1,11,0%,-7%,-8%,-8%
CCOC(=O)c1c(NC(=O)CSc2nnc(-c3cccnc3)o2)sc2c1CCC2,-100*,1%,-19%,-3%,10%
CN(Cc1ccccc1)C(=S)NC(=O)c1ccccc1,x,x,x,5%[46 µM],3%
COc1ccc(CNC(=O)C(c2ccc(C)o2)N(Cc2cccs2)C(=O)Cc2cccs2)cc1 (configuration not stated),-29,-2%,-18%,u,3.5µM*
C=CCn1c(-c2ccccc2OC)n[nH]c1=S,15,-1%,-11%,-5%,6%
Nc1cc(=O)[nH]c(SCC(=O)Nc2cccc(Cl)c2)n1,25,6%,-5%,-2%,-2%
CC(C)C[C@H](NC(=O)[C@H](CCCCN)NC(=O)[C@H](CCCNC(=N)N)NC(=O)[C@H](C)NC(=O)[C@H](CO)NC(=O)[C@H](CCCCN)NC(=O)[C@H](CCCNC(=N)N)NC(=O)[C@H](C)NC(=O)CNC(=O)[C@@H](NC(=O)[C@H](Cc1ccccc1)NC(=O)CNC(=O)CNC(=O)[C@@H](N)Cc1ccccc1)[C@H](C)O)C(=O)N[C@@H](C)C(=O)N[C@@H](CC(N)=O)C(=O)N[C@@H](CCC(N)=O)C(=O)O,x,x,x,x,4%
Cc1ccc(C)cc1,x,-1%,-13%,x,-5%
CCOC(=O)c1c(/N=C/C2C(=O)CCCC2=O)sc(C)c1C,u,-5%,-7%,-16%,u
S=C(c1ccc(-c2cccc(Cl)c2)o1)N1CCCCC1,x,x,x,-3%[46 µM],14µM*
COc1ccccc1N=Cc1nc(-c2ccccc2)oc1OC(C)=O,u,-5%,u,-7%,7.1µM*
Cc1cc(C)c(-n2c(SCCS(=O)(=O)c3ccc(F)cc3)n[nH]c2=O)c(C)c1,x,x,x,x,14µM*
COc1ccc(C2N(c3cc(Cl)ccc3OC)C(=O)C3CCCN32)cc1 (configuration not stated),2,-3%,-13%,-4%,10µM*
Cc1cc(C)c(S(=O)(=O)NCC2CCC(C(=O)NCCc3ccccc3)CC2)c(C)c1 (configuration not stated),x,x,x,13%[46 µM],x
CC1(C)OC(=O)C(=CNC(Cc2c[nH]c3ccccc23)C(=O)O)C(=O)O1 (configuration not stated),6,-1%,-5%,-1%,25µM*
CC(Sc1nnc(NCc2ccccc2)s1)C(=O)Nc1ccc2c(c1)C(=O)c1ccccc1C2=O (configuration not stated),-24,-3%,14µM*,-10%,2.8µM*
O=c1oc2ccc3ccccc3c2cc1-c1nnc(-c2ccccc2)o1,-12,-4%,u,u,u
CCCOc1ccc(-c2cccc(NS(=O)(=O)c3cccs3)c2)nn1,x,x,x,3%[46 µM],x
O=C(NCCN1CCOCC1)C1CCN(S(=O)(=O)N2CCCCC2)CC1,-5,1%,-9%,-2%,u
CN1CCc2nc(N)nc(-c3nc(N)nc4c3CN(C)CC4)c2C1,x,0%[11.4 µM],-1%,x,3%[13.5 µM]
CC(C)C[C@H](NC(=O)NC1CCCc2ccccc21)C(=O)O (some centres not stated),x,x,x,x,19%
O=C(CN1C=NS(=O)(=O)c2ccccc21)Nc1ccc(F)cc1,x,x,x,-1%[46 µM],x
SMILES,PNC inhibitor,12-hLO inh,HPGD inh,LMNA splice mod,ALDH1A1 block
COc1cc(NC(=O)c2cccs2)c(C(=O)OCC(=O)NC(=O)NC(C)(C)C)cc1OC,-98*,-3%,-28%,8%,-6%
N#C/C(=C\c1ccc(C#N)cc1)C(=O)c1ccccc1,x,x,x,u,0.79µM*
COc1cccc(-n2nnnc2SCC(=O)Nc2nc3c(s2)CCCC3)c1,u,-3%,25µM*,u,u
CCOC(=O)c1c(NC(=O)CCl)sc(CN(C)C)c1-c1ccccc1,x,x,x,u,7.1µM*
CC(C)C1S/C(=N/N=C/c2cccs2)NC1=O (configuration not stated),u,5%,25µM*,5%,u
CCOC(=O)c1c(NC(=O)CSc2nnc(-c3cccc(C)c3)n2CC)sc(C(C)=O)c1C,35,-2%,16µM*,-3%,5%
Cc1cc2c(nc1C)CCCN2C[C@H](O)CN1CCCc2nc(-c3ccc(Br)cc3)ccc21,x,x,x,x,1%[13.5 µM]
CC(C)c1ccc(NC(=O)CCCc2nc(-c3ccc(Cl)cc3)no2)cc1,x,x,x,13%[46 µM],x
NC(=O)COC(=O)c1ccccc1Nc1ccc(SC(F)F)cc1,65,-7%,11µM*,-23%,6%
C=CCOc1ccc(CN(C)CC(=O)N(CC(C)C)c2c(N)n(CC(C)C)c(=O)[nH]c2=O)cc1,-101*,2%,-8%,-3%,-13%
COc1ccc(Cn2nnnc2CN2CCC(O)(c3ccccc3F)CC2)cc1,x,x,x,10%[46 µM],8.9µM*
O=C(NCc1ccccn1)c1cccc(NS(=O)(=O)c2cccc(F)c2)c1,u,2%,-16%,2%,14µM*
CC(C)(C)c1ccc(OCC2CO2)cc1 (configuration not stated),x,-4%,-12%,x,-6%
COc1ccc(C(=O)NNC(=S)NC2CCCCC2)cc1OC,3,5%,-5%,8%,11%
S=C(NCc1ccccn1)Nc1ccc(Cl)cc1,-17,-7%,-11%,-6%,u
COc1ccc(C(=O)OC2CCN(c3ncc(C(F)(F)F)cc3Cl)CC2)cc1,-2,-4%,-16%,4%,2%
COc1ccc(OCCNS(=O)(=O)c2ccc3oc4ccccc4c3c2)cc1,10,-1%,-21%,5%,4%
NC(N)=NC(N)=Nc1ccc(C(=O)O)cc1,x,-1%[11.4 µM],-8%,x,-15%[13.5 µM]
N#Cc1c(N)sc2c1CCCCCC2,16,-10%,x,-7%,u
COc1cccc(OC)c1C(=O)NC1C(=O)N2C1SC(C)(C)C2C(=O)O (configuration not stated),x,-7%,-8%,u,-11%
Cn1c(=O)c(C(=O)Nc2ncccc2O)c(O)c2ccccc21,-13,-14%,22µM*,0%,-5%
COc1ccc(CNC(=O)CN(C(=O)c2ccc(CN3CCOCC3)o2)C2CCCC2)cc1,u,6%,-3%,-8%,11µM*
COc1ccc(C(=O)Cn2c(NCCO)nc3ccccc32)cc1,x,x,x,x,1%
CC[C@@H]1OC(=O)[C@H](C)[C@H](O[C@@H]2C[C@](C)(OC)[C@H](O)[C@H](C)O2)[C@H](C)[C@H](O[C@@H]2O[C@@H](C)C[C@@H](N(C)C)[C@@H]2O)[C@](C)(O)C[C@H](C)C(=O)[C@H](C)[C@H](O)[C@]1(C)O,x,-1%[25.6 µM],-1%,-12%,4%[20.9 µM]
CC(C)(C)NCC(O)COc1cccc2c1C[C@H](O)[C@H](O)C2 (some centres not stated),-115*,1%,-3%,3%,-2%
CC(=O)C1=C(c2ccccc2)OC(N)=C(C#N)C1c1ccc(O)cc1 (configuration not stated),u,-4%,-12%,u,20µM*

# Screening results (PubChem)
